Laboratory results reported in ChEMBL document CHEMBL4513216, “Probing the Open Global Health Chemical Diversity Library for Multistage-Active Starting Points for Next-Generation Antimalarials” (ACS Infect Dis, 2020).
About 8,600 (12%) of roughly 69,000 compounds showed an effect of 50% or more. The list comes from a sample in which strong results are over-represented; it also holds similar structures and randomly drawn compounds.

test system: Plasmodium berghei; test: Screen against P. berghei liver stage (PbLuc), transformed with Luciferase, at 10uM; format: functional, HepG2; details: tested at 10 uM

Row | Compound | INHIBITION
1 | Cc1ccccc1N1CCCN(C(=O)CCCS(N)(=O)=O)CC1 | 21.6%
2 | COC(=O)CNC(=O)c1cn(Cc2ccccc2F)nn1 | 82.9%
3 | CNC(=O)[C@@H]1C[C@H]2CN(Cc3ccco3)C[C@H]2N1C | -5.1%
4 | Cc1ccc2c(n1)N(CCN(C)C)CCN(C(=O)c1ccco1)C2 | 54.4%
5 | CCOc1ncccc1CNC(=O)Nc1ccccc1 | 31.3%
6 | CC(C)(C)c1cc(NC(=O)CN2CCC(N3CCNC3=O)CC2)on1 | 3.73%
7 | CCN1CCCC1CNCc1cc2cc(OC)c(OC)cc2[nH]c1=O (stereo not drawn) | 18.3%
8 | COC(=O)c1ccc(N2CCN(C(=O)C(C)C)C(C)C2)cc1 (stereo not drawn) | -37.6%
9 | O=C(Cn1nc(-c2ccc(F)cc2)oc1=O)NCC1CCCO1 (stereo not drawn) | -36.1%
10 | CC(=O)NCC(=O)N1Cc2nccn2CC(CN(C)C(C)C)C1 (stereo not drawn) | 5.44%
11 | COCC(=O)Nc1nnc2n(Cc3cccc(OC)c3)[nH]c(C)c1-2 | -14.8%
12 | CCNc1ccnc(NC2CCN(CC(N)=O)CC2)n1 | -9.92%
13 | CN(C)Cc1cn(-c2ccccc2C(=O)NCCC2CCCN2C)cn1 (stereo not drawn) | 10%
14 | Cc1nsc(C(=O)NCCCc2ccccc2)n1 | 58.1%
15 | Cc1cc(C)nc(N2CCC(C(=O)O)(n3ccc(C(C)(C)C)n3)CC2)n1 | 25.4%
16 | COCCN(Cc1cccnc1)S(=O)(=O)c1cccc(F)c1F | 29.4%
17 | CC(=O)N1CCCC(c2cccc(-n3ccnc3)n2)C1 (stereo not drawn) | 36.7%
18 | O=C(CC1CCN(c2cccnn2)CC1)NC1CCOCC1 | 3.48%
19 | Cn1cnc2c1C(COCc1ccccc1)N(Cc1cccnc1)CC2 (stereo not drawn) | 8.85%
20 | COCCC1(CO)CCCN(C(=O)c2cc(Cl)ccc2F)C1 (stereo not drawn) | -2.43%
21 | Cc1sc2nc(CCN)nc(N3CCN(S(C)(=O)=O)CC3)c2c1C | 67.5%
22 | CN(C1CCCN(c2ccccn2)C1)S(=O)(=O)N1CCOCC1 (stereo not drawn) | 17.85%

Row | Compound | INHIBITION
23 | COC(=O)C(C)Sc1nnnn1C1CCOCC1 (stereo not drawn) | 23.6%
24 | Cc1c(CN2CC[C@@H](N3CCC(O)CC3)[C@H](O)C2)[nH]c2ccc(F)cc12 | 66.9%
25 | CN(Cc1ccccc1)c1ncccc1CNC1CCSCC1 | 51.8%
26 | c1ccc2cc(OCCCN3CCn4c(nnc4C4CC4)C3)ccc2c1 | 35.9%
27 | CC1c2ncc(COCC3CCOCC3)n2CCN1Cc1cccnc1 (stereo not drawn) | 12.1%
28 | CCCN1CCC2(CC1)CN(C(=O)c1cccnc1)c1ccc(F)cc12 | 26.7%
29 | CCC1c2ccsc2CCN1C(=O)NCc1cc(C)on1 (stereo not drawn) | 11.915%
30 | Cc1noc(C)c1CN1C[C@@H](OCc2ccccn2)[C@H]2OCCC[C@H]21 | -14.4%
31 | Cc1c[nH]c(C(=O)N2CCn3nc(C(=O)NC4CC4)cc3C2)n1 | 53.7%
32 | O=C(NC1CCN(c2ccc(-c3ccccc3F)nn2)C1)c1ccc[nH]1 (stereo not drawn) | 12.4%
33 | CN(C)C(=O)CNS(=O)(=O)c1cc(Br)ccc1F | 42.4%
34 | CC(C)n1nc(CN2CCCC2=O)c2c1CN(C(=O)c1ccno1)C2 | 27.5%
35 | CNS(=O)(=O)c1ccc(CNC(=O)NCC2CCCO2)cc1 (stereo not drawn) | 0.932%
36 | CCCN1CCN(C(=O)c2cc3ccccc3cn2)[C@H]2CS(=O)(=O)C[C@H]21 | 43.9%
37 | Fc1ccc(CN2CCC3(CC2)CC(c2cccnc2)CO3)cc1 (stereo not drawn) | 15.4%
38 | CC(CN1CCOCC1)n1cncc1-c1ccc2c(c1)CCCN2C (stereo not drawn) | -16%
39 | Cc1ccc(-c2ncc(CNc3cnccc3CO)s2)o1 | 11.1%
40 | Cc1cccc(CN2C(=O)CCC23CCN(C(=O)N2CCCC2)CC3)n1 | 18.6%
41 | O=S(=O)(C1CC1)N1C[C@@H]2CN(Cc3cccs3)CCO[C@@H]2C1 | 34.3%
42 | O=C(Cn1ncc2c(c1=O)CCCCC2)Nc1cccc2[nH]ccc12 | 36.1%
43 | Cc1nc(C(=O)N2CCN(S(C)(=O)=O)[C@@H]3CS(=O)(=O)C[C@@H]32)cs1 | 39.8%
44 | Cc1ccc(C(=O)N2CCC3(CCN3c3ncccn3)C2)cn1 (stereo not drawn) | 78.9%

Row | Compound | INHIBITION
45 | Cn1c(N2CCOCC2)nc2cc(C(=O)N[C@@H]3CC[C@@H](N)C3)ccc21 | 33.4%
46 | CNC(=O)C1CCC(NC(=O)c2cc(C3CC3)n(C(C)(C)C)n2)CC1 (stereo not drawn) | 15.4%
47 | CS(=O)(=O)c1cc(NC(=O)COc2ccccc2F)cc(C(=O)O)c1 | 1.98%
48 | O=C(Cc1cccc2ccccc12)N1CCC(Nc2cccnn2)CC1 | -9.76%
49 | Fc1ccc(-c2nc(CNC3CCc4ncnn4C3)co2)cc1 (stereo not drawn) | 23.7%
50 | Fc1ccccc1C(CNc1ccncn1)N1CCCC1 (stereo not drawn) | 43.4%
51 | CCn1nc(C)c2ncnc(N(C)Cc3ccco3)c21 | 52.4%
52 | CN(Cc1ccco1)[C@@H]1CN(CC2CCOCC2)C[C@@H]2CCCO[C@@H]21 | 38.1%
53 | CC(C)(C)c1ncc(C(=O)NCCNC(=O)Cc2ccccc2)s1 | 45.7%
54 | Cn1cc(NC(=O)Nc2ccc3c(c2)OCO3)cn1 | 24%
55 | COc1ccc(Nc2nc3c(C)nn(C)c3c(=O)n2C)c(C)c1 | 29%
56 | Cc1nc(N2CCOCC2)nc2c1CCN(C(=O)N1CCCC1)CC2 | 39.5%
57 | O=C(NCCN1CCCCC1)c1ccn(-c2ccccc2)n1 | 19.6%
58 | Cc1cnn(CC2CCCCN2C(=O)c2nccnc2N)c1 (stereo not drawn) | -19.9%
59 | CC(C)n1c(=O)[nH]c2cn(-c3ccc(Br)cc3)c(=O)n21 | -17.3%
60 | Cc1ncc(S(=O)(=O)N(CC(C)C)c2cccc(O)c2)s1 | 61%
61 | Cc1cccc(CN2C(=O)C[C@@H]3[C@@H]2CCN3Cc2ccsc2)n1 | 46.9%
62 | O=C(Cc1c[nH]c2ccccc12)N1CCC(Nc2cccnc2)CC1 | -12.2%
63 | CC(C)CN1CCCC1c1ccc(C(=O)Nc2cccnc2)s1 (stereo not drawn) | 89.6%
64 | CCCOC(=O)N1CCCC2(CCN(Cc3cccc(C#N)c3)C2)C1 (stereo not drawn) | 2.7%
65 | O=C1CCc2cc(S(=O)(=O)NC(=O)c3ccc4c(c3)OCO4)ccc2N1 | 39.4%
66 | COCC1CN(Cc2ccc(OC)cc2)Cc2nnn(CC3CC3)c21 (stereo not drawn) | 18.7%

Row | Compound | INHIBITION
67 | Cn1c(=O)n(C)c2nc(Cl)c(CC(=O)c3ccc(F)cc3)n2c1=O | 48.3%
68 | NC(=O)C(Cc1ccccc1)NS(=O)(=O)Cc1ccccc1F (stereo not drawn) | 50.5%
69 | CC(C)Oc1ncnc2c1CCN(Cc1ccco1)CC2 | 50.7%
70 | Cc1cccc2c1nc1n2[C@@H](CNC(=O)C2CCOCC2)COC1 | 43.4%
71 | Cc1nccc(C(=O)N2CCOC(c3nc(C(C)C)n[nH]3)C2)n1 (stereo not drawn) | -65.3%
72 | CN(c1ccc(C(=O)NCCN2CCOCC2)c(Cl)c1)S(C)(=O)=O | 38.5%
73 | O=C(NCCN1CCc2ccccc21)c1cc(-c2ccc(O)cc2)n[nH]1 | 68.9%
74 | CCC(O)CN(C)Cc1nnc2ccccn12 (stereo not drawn) | 61.8%
75 | COCCN1CCC(NCc2ccc(Cl)cc2)C1 (stereo not drawn) | 23.4%
76 | CC(C)C(=O)NC1CCCc2nc(N3CCOCC3)ncc21 (stereo not drawn) | 18.3%
77 | COCCN1CCCCC12CC(=O)N(c1cccc(C#N)c1)C2 (stereo not drawn) | 61.1%
78 | Cc1[nH]ncc1C(=O)N(CC(C)C)CC(O)c1ccc(F)cc1 (stereo not drawn) | -12.1%
79 | O=C(NCCO)C1CN(c2cncnc2)CCO1 (stereo not drawn) | 3.91%
80 | CCCn1[nH]c(CNc2ccccc2)nc1=O | 32.5%
81 | Fc1ccc(CN2CCC3(CCN(Cc4nccs4)CC3)C2)cc1 | 21.7%
82 | Cc1ccc(CN2CCOC3(CCN(CC4CCOC4)CC3)C2)cc1 (stereo not drawn) | 36.7%
83 | CNC(=O)C1(c2cnccn2)CCCN1C(=O)c1ccccn1 (stereo not drawn) | 42.4%
84 | COc1c(CNCc2ccnc(N3CCCC3)c2)c(C)nn1C | -8.3%
85 | NS(=O)(=O)c1ccc(NCc2ccccc2)cc1C(F)(F)F | 77.7%
86 | O=C1CCNC(=O)N1CC(=O)N1CCC1c1ccc(F)cc1 (stereo not drawn) | -14.5%
87 | CCN(CC)c1ncnc2c1CCN(CC1CCOCC1)CC2 | 41.6%
88 | O=C(CC1=CSC2=NCCCN12)N1CCCCC1c1cccc(F)c1 (stereo not drawn) | 32.3%

Row | Compound | INHIBITION
89 | O=C1NC(c2ccccc2)=N[C@@]12CC[C@@H]1CN(S(=O)(=O)C3CC3)C[C@@H]12 | 76.4%
90 | COc1cccc2cc(CNCc3ccnc(N4CCCCC4)c3)oc12 | -19.4%
91 | O=C(NCC1CC1)[C@@H]1CCO[C@@H]2CCN(Cc3ccc(F)cc3)C[C@H]21 | -10.3%
92 | CCc1noc(C(C)N2CCC(O)CC2)n1 (stereo not drawn) | 37.9%
93 | Cc1noc(C)c1CN1CCN(Cc2cccnc2)c2ncccc2C1 | 22.9%
94 | Cc1cs/c(=N\C(=O)Cn2nc(N3CCC(C)CC3)ccc2=O)[nH]1 | -6.73%
95 | CN(Cc1cnn(C)c1)C(=O)Cn1c(CS(C)(=O)=O)nc2ccccc21 | -7.11%
96 | Cc1nc(COC[C@@H]2CCC[C@@]23CN(C)CCO3)cs1 | 48.6%
97 | NCc1ccc(Oc2cccc(Cl)c2Cl)cc1 | 13.2%
98 | COc1ncccc1C(=O)N1CCCC(n2ccnc2C)C1 (stereo not drawn) | 54.7%
99 | c1csc(CCC2CCCCN2Cc2noc(C3CC3)n2)c1 (stereo not drawn) | 34.9%
100 | Cc1cnn(CC(=O)N2CCCN(c3nc(C)cs3)CC2)c1 | 35.9%
101 | COc1cc(NCc2ncc[nH]2)ccc1Br | 74.4%
102 | Cn1ccnc1CN1CCC2(CC1)CN(c1cncnc1)C(=O)CO2 | 57.9%
103 | OCC1CCC2(CC1)CN(Cc1ccsc1)Cc1ccccc1O2 (stereo not drawn) | 51.5%
104 | COc1cc2nc3n(c(=O)c2cc1OC)CCN(C(=O)C1CCC1)CC3 | 23.4%
105 | NC(=O)CN1CCCC(Cc2ccc(N)nn2)C1 (stereo not drawn) | 8.72%
106 | CN(Cc1ccc2c(c1)OCO2)Cc1nc(-c2ccco2)no1 | 15%
107 | O=C(C[S+]([O-])Cc1ccc(F)cc1Cl)N1CCc2sccc2C1 (stereo not drawn) | -3.96%
108 | CCCN1C(=O)c2ccccc2C1OC (stereo not drawn) | 28.7%
